This is an account of results in PMC7862700, “An all-to-all approach to the identification of sequence-specific readers for epigenetic DNA modifications on cytosine”.

Common to all, as to assay: DAPPL (digital affinity profiling via proximity ligation, sequencing); 10 mM Tris-HCl pH 7.5, 50 mM NaCl, 1 mM DTT, 4% glycerol, room temperature, 30 min; GST-TFs on glutathione beads, 16-mer random dsDNA library, 0.1% formaldehyde crosslink after washing; high values mean tight binding
The target of experiment [1] is T1, FEV (Homo sapiens, UniProt Q99581 1-238).
T1 sequence: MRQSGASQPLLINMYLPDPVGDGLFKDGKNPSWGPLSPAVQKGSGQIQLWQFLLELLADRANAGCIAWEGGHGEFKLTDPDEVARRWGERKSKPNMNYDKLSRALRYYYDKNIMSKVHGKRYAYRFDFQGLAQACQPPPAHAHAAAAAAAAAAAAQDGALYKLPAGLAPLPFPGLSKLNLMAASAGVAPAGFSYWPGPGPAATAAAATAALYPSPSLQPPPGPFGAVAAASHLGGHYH
The settings on record: protein: recombinant; tags: N-terminal GST; dsDNA, one strand shown. The method in brief:
(§1)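 Binding signal is each hexamer's read frequency for a factor divided by its frequency in the tag-only sample. The factors were GST-fused human transcription factors from yeast, captured on glutathione beads, DNA-barcoded and pooled with that sample. Pools were incubated with 200 nmole of a random double-stranded 16-mer DNA library in Tris/NaCl/DTT/glycerol buffer at room temperature for 30 min, then washed, crosslinked with 0.1% formaldehyde, proximity-ligated with BsaI/T4 ligase (1 h, 37 °C), PCR-amplified and sequenced on an Illumina NextSeq500.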

Experiment [2] concerns the target ETV5 (Homo sapiens, UniProt P41161 1-510). The following applies: protein: recombinant; tags: N-terminal GST; dsDNA, one strand shown. In outline:
as §1

In experiment [3] the target is HSF1 (Homo sapiens, UniProt Q00613 1-529). The settings on record: protein: recombinant; tags: N-terminal GST; chain copies: 3; dsDNA, one strand shown. The method in brief:
as §1

For experiment [4], the target named is T2, SPIC (Homo sapiens, UniProt Q8N5J4 1-248).
T2 sequence: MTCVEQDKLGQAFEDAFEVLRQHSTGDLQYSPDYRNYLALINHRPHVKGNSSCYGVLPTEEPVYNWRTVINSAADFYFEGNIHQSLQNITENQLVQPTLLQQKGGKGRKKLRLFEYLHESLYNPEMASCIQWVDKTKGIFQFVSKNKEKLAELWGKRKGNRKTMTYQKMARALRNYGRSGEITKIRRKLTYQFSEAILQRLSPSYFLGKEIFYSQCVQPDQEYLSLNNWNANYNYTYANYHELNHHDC
The settings on record: protein: recombinant; tags: N-terminal GST; dsDNA, one strand shown. In outline: as §1

For experiment [5], the target named is ELF4 (Homo sapiens, UniProt Q99607 1-663). The following applies: protein: recombinant; tags: N-terminal GST; dsDNA, one strand shown. The method in brief: as §1
Sequence of ELF4 (Q99607 whole entry): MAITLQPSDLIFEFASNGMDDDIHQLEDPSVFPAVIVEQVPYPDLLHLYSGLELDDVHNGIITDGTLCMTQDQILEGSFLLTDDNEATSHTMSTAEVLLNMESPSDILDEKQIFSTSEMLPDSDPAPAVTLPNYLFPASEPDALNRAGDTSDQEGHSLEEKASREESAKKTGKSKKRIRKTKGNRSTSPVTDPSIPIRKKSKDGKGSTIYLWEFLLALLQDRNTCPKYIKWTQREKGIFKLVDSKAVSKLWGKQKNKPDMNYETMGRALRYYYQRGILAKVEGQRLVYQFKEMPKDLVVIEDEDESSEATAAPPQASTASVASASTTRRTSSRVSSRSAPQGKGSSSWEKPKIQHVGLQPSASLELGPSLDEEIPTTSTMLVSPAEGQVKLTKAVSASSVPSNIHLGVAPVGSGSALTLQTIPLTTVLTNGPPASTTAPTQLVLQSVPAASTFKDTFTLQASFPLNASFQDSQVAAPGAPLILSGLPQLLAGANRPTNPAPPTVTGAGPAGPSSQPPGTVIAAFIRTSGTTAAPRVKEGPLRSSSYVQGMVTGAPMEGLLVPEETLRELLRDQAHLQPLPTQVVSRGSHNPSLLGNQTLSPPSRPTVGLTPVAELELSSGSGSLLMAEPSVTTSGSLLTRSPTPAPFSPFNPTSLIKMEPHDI
For experiment [6], the target named is T3, ELK4 (Homo sapiens, UniProt P28324-2 1-405).
T3 sequence: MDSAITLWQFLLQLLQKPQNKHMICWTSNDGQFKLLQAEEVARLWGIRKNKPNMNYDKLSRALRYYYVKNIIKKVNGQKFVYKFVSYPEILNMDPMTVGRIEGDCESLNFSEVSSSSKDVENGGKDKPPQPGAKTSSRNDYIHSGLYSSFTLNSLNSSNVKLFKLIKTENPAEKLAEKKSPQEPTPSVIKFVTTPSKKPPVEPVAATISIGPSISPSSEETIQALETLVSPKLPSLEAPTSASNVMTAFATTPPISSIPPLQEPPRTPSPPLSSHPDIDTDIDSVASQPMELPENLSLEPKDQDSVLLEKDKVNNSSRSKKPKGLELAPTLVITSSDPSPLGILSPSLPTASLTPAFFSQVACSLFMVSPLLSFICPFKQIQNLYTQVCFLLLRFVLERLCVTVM
The following applies: protein: recombinant; tags: N-terminal GST; dsDNA, one strand shown. The method in brief:
as §1

Experiment [7] concerns the target T4, ETV2 (Homo sapiens, UniProt O00321 1-342).
T4 sequence: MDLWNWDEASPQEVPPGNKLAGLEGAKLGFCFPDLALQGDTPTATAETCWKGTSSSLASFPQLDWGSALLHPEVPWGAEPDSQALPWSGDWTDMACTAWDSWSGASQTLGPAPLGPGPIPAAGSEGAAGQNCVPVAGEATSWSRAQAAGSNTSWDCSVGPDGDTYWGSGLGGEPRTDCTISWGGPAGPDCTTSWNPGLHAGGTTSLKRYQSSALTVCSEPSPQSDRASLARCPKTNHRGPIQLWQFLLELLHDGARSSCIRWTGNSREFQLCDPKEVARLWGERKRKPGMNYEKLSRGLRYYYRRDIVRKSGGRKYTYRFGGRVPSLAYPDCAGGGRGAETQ
The following applies: protein: recombinant; tags: N-terminal GST; dsDNA, one strand shown. In outline:
as §1

Experiment [8] addresses T5, ELF3 (Homo sapiens, UniProt P78545 1-371).
T5 sequence: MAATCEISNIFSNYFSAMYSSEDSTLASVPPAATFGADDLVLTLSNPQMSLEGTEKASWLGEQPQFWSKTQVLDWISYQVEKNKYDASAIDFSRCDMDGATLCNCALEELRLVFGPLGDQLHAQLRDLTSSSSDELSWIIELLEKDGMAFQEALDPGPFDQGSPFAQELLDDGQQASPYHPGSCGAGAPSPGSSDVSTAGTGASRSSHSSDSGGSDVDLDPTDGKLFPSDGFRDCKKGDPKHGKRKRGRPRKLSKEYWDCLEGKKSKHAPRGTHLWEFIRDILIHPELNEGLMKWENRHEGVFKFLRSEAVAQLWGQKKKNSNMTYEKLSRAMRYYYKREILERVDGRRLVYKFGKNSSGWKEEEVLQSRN
The settings on record: protein: recombinant; tags: N-terminal GST; dsDNA, one strand shown. The method in brief:
as §1

Experiment [9] has as its target CRX (Homo sapiens, UniProt O43186 1-299). The settings on record: protein: recombinant; tags: N-terminal GST; dsDNA, one strand shown. In outline: as §1
For experiment [10], the target named is ETV1 (Homo sapiens, UniProt P50549 1-477). The settings on record: protein: recombinant; tags: N-terminal GST; dsDNA, one strand shown. The method in brief: as §1
Sequence of ETV1 (P50549 whole entry): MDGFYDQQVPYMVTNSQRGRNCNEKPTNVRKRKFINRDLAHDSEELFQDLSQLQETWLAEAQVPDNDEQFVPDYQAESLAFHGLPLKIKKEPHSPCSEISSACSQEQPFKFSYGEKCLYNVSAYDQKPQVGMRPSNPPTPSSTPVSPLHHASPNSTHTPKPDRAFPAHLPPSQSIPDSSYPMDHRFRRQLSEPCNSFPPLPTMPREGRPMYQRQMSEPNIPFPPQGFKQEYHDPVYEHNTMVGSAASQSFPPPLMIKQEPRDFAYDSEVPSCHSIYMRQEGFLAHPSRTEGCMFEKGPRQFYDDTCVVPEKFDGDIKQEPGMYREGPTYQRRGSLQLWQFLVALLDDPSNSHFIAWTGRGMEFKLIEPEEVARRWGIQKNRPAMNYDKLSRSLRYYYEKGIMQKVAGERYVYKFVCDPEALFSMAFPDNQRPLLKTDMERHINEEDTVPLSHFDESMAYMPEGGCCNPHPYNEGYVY
For experiment [11], the target named is T6, ERF (Homo sapiens, UniProt P50548 1-548).
T6 sequence: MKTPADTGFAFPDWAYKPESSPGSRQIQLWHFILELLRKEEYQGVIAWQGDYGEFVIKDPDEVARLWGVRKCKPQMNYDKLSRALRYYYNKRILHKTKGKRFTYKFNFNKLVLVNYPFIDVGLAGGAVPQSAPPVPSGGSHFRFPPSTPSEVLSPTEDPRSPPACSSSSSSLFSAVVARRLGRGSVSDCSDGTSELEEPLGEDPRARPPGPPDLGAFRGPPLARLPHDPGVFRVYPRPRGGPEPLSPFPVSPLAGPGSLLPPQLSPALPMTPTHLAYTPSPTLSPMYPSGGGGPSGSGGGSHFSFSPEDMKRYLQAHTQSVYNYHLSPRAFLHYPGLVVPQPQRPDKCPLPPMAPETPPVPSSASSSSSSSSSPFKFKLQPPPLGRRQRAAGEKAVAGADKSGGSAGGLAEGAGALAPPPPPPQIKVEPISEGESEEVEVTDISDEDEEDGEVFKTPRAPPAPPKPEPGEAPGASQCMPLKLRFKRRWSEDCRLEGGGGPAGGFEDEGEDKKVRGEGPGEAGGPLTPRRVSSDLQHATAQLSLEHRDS
The following applies: protein: recombinant; tags: N-terminal GST; dsDNA, one strand shown. In outline: as §1

For experiment [12], the target named is T7, ETV3L (Homo sapiens, UniProt Q6ZN32 1-361).
T7 sequence: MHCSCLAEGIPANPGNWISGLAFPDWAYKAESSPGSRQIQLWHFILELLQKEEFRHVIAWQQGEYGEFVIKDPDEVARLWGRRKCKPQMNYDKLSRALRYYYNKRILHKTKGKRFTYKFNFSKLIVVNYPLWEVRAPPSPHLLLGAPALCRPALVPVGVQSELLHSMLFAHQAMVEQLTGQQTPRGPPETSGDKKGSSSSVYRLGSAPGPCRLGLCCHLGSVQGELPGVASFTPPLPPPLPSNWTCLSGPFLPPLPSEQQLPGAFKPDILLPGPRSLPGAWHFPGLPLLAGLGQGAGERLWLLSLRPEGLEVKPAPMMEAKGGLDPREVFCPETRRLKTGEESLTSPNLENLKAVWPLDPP
The following applies: protein: recombinant; tags: N-terminal GST; dsDNA, one strand shown. In outline:
as §1

Experiment [13] has as its target T8, ETS2 (Homo sapiens, UniProt P15036 1-469).
T8 sequence: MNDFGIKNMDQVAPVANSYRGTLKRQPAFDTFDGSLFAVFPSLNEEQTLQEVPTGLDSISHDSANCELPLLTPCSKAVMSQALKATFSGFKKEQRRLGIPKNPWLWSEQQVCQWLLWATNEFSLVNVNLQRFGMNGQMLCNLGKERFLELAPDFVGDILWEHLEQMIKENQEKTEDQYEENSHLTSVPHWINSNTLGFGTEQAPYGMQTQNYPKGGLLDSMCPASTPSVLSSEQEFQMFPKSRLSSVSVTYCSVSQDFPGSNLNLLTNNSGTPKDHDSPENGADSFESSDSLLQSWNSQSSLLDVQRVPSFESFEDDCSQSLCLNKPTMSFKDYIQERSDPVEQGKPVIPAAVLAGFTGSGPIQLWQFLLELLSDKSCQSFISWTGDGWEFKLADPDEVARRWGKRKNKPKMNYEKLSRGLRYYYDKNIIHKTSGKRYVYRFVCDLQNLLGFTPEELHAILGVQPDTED
The following applies: protein: recombinant; tags: N-terminal GST; dsDNA, one strand shown. In outline: as §1

Experiment [14] addresses T9, SPDEF (Homo sapiens, UniProt O95238 1-335).
T9 sequence: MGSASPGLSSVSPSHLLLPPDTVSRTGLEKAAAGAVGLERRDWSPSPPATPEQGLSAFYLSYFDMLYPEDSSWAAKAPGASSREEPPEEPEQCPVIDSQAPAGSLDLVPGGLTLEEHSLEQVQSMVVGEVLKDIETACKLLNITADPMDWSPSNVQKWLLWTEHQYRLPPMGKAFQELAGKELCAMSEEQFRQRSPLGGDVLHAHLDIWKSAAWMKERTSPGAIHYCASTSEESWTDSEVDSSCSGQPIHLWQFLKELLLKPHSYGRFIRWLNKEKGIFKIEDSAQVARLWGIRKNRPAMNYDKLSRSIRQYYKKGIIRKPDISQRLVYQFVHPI
The following applies: protein: recombinant; tags: N-terminal GST; dsDNA, one strand shown. In outline:
as §1

The target in experiment [15] is T10, ETV7 (Homo sapiens, UniProt Q9Y603 1-341).
T10 sequence: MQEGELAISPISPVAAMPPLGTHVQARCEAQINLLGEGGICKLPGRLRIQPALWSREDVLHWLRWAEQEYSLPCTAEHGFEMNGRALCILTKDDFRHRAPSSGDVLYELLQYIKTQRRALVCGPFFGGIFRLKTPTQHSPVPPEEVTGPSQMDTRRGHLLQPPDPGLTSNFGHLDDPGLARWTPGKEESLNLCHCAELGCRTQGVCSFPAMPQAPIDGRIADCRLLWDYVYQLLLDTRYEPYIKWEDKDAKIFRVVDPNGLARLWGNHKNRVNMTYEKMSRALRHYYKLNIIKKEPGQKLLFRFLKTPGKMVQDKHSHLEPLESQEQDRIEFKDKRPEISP
The settings on record: protein: recombinant; tags: N-terminal GST; dsDNA, one strand shown. The method in brief: as §1

In experiment [16] the target is T11, ELF5 (Homo sapiens, UniProt Q9UKW6-2 1-255).
T11 sequence: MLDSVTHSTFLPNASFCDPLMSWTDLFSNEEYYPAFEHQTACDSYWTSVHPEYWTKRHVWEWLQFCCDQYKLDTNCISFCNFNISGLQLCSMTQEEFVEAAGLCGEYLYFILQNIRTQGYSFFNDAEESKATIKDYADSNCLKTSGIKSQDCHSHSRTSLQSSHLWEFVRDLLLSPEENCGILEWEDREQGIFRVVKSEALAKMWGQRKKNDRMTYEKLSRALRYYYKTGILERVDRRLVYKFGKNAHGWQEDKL
The following applies: protein: recombinant; tags: N-terminal GST; dsDNA, one strand shown. The method in brief:
as §1

The target in experiment [17] is T12, ETV3 (Homo sapiens, UniProt P41162-2 1-143).
T12 sequence: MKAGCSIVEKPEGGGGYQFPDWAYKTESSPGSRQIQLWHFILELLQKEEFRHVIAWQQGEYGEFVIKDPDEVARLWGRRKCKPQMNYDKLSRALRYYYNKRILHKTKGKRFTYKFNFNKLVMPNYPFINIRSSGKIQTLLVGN
The settings on record: protein: recombinant; tags: N-terminal GST; dsDNA, one strand shown. In outline: as §1

The target in experiment [18] is ETV6 (Homo sapiens, UniProt P41212 1-452). The settings on record: protein: recombinant; tags: N-terminal GST; dsDNA, one strand shown. The method in brief:
as §1

Sequence of CRX (O43186 whole entry): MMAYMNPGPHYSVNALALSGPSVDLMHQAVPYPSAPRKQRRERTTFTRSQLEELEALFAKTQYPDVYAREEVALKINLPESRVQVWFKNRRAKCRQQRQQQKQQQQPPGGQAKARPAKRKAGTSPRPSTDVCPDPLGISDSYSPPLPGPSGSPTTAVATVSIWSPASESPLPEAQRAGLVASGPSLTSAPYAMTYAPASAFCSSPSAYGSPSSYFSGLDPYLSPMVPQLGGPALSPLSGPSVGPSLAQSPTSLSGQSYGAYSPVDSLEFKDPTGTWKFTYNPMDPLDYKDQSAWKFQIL
Sequence of ETV5 (P41161 whole entry): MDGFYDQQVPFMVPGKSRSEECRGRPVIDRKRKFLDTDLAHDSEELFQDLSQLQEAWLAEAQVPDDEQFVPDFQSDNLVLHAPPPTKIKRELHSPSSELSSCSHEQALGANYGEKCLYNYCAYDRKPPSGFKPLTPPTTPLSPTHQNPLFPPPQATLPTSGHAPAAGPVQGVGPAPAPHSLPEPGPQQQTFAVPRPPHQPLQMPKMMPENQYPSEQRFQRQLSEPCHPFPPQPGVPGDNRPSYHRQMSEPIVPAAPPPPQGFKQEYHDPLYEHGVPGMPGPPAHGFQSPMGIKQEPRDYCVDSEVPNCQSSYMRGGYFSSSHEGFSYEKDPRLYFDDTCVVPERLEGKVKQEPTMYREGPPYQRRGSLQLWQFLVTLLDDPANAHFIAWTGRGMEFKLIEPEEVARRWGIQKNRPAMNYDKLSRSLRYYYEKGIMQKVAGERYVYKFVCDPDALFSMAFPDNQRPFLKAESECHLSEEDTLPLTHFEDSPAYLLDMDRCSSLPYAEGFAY
Sequence of HSF1 (Q00613 whole entry): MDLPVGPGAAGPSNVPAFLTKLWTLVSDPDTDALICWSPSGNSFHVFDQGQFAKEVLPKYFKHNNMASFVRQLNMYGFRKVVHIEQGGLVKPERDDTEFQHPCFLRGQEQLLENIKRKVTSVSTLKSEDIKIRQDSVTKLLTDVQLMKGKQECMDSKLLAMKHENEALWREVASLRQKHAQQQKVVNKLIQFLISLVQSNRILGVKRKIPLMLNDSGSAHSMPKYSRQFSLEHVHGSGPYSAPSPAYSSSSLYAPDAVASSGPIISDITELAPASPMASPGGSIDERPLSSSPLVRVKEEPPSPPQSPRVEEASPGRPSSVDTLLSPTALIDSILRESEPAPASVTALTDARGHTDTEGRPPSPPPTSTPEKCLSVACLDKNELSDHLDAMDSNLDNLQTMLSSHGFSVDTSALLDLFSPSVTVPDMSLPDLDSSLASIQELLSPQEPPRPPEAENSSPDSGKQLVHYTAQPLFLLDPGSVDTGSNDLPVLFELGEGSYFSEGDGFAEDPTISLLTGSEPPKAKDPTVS
Sequence of ETV6 (P41212 whole entry): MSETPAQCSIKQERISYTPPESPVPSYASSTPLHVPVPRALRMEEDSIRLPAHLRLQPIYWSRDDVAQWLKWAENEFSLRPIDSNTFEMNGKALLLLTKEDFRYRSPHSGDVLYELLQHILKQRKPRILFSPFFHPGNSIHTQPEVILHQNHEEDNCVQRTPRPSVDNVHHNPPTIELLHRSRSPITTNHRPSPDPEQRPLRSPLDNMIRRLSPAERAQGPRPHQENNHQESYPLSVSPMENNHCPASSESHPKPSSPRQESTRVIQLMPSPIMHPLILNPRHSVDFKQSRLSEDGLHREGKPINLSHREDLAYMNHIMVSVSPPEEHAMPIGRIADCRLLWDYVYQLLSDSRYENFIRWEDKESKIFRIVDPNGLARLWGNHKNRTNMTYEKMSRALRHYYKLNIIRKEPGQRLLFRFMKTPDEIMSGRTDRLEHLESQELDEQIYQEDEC

CCTCTA: the binding signal in [1] is 1.4 fold enrichment (6-mer frequency, TF over GST control); in [2], 1.27 fold enrichment (6-mer frequency, TF over GST control); in [3], 1.38 fold enrichment (6-mer frequency, TF over GST control); in experiment [4], 1.37 fold enrichment (6-mer frequency, TF over GST control); in [5], 1.35 fold enrichment (6-mer frequency, TF over GST control); in experiment [6], 1.24 fold enrichment (6-mer frequency, TF over GST control). Besides, the binding signal in [7] is 1.37 fold enrichment (6-mer frequency, TF over GST control); in [8], 1.43 fold enrichment (6-mer frequency, TF over GST control); in experiment [9], 1.45 fold enrichment (6-mer frequency, TF over GST control); in experiment [10], 1.28 fold enrichment (6-mer frequency, TF over GST control); in [11] it was 1.34 fold enrichment (6-mer frequency, TF over GST control); in experiment [12], 1.38 fold enrichment (6-mer frequency, TF over GST control). Also, the binding signal in experiment [13] was 1.46 fold enrichment (6-mer frequency, TF over GST control); in experiment [14], 1.32 fold enrichment (6-mer frequency, TF over GST control); in [15], 1.36 fold enrichment (6-mer frequency, TF over GST control); in [16], 1.48 fold enrichment (6-mer frequency, TF over GST control); in experiment [17], 1.33 fold enrichment (6-mer frequency, TF over GST control); in experiment [18] it was 1.3 fold enrichment (6-mer frequency, TF over GST control).
